For one sequence, binding signal results are on record in publication PMC7862700, “An all-to-all approach to the identification of sequence-specific readers for epigenetic DNA modifications on cytosine”.

Holding throughout (experiment): DAPPL (digital affinity profiling via proximity ligation, sequencing); 10 mM Tris-HCl pH 7.5, 50 mM NaCl, 1 mM DTT, 4% glycerol, room temperature, 30 min; GST-TFs on glutathione beads, 16-mer random dsDNA library, 0.1% formaldehyde crosslink after washing; high values mean tight binding
For assay [1], the target named is T1, FEV (Homo sapiens, UniProt Q99581 1-238).
T1 sequence: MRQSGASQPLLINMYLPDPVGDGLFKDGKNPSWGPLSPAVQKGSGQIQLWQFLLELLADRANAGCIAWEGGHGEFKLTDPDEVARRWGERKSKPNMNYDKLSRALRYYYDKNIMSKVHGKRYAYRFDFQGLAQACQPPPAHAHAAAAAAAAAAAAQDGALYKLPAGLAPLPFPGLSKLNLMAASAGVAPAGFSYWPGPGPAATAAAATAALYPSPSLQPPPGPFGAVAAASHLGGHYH
As to conditions: protein: recombinant; tags: N-terminal GST; dsDNA, one strand shown. In a few lines: (§1)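 In yeast, human transcription factors were expressed with a GST fusion, then pulled down on glutathione beads and given DNA barcodes. Pooled with a tag-only sample, they were exposed to 200 nmole of a 16-mer random double-stranded DNA library (Tris/NaCl/DTT/glycerol buffer, room temperature, 30 min), washed, crosslinked with 0.1% formaldehyde, proximity-ligated using BsaI/T4 ligase for 1 h at 37 °C, PCR-amplified and read on an Illumina NextSeq500. Each hexamer's frequency of reads for a factor, divided by the matching frequency for the tag-only sample, gives the binding signal.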

In assay [2] the target is ETV5 (Homo sapiens, UniProt P41161 1-510). The settings on record: protein: recombinant; tags: N-terminal GST; dsDNA, one strand shown. In a few lines:
as §1

The target of assay [3] is HSF1 (Homo sapiens, UniProt Q00613 1-529). The settings on record: protein: recombinant; tags: N-terminal GST; chain copies: 3; dsDNA, one strand shown. In a few lines:
as §1

The target of assay [4] is T2, SPIC (Homo sapiens, UniProt Q8N5J4 1-248).
T2 sequence: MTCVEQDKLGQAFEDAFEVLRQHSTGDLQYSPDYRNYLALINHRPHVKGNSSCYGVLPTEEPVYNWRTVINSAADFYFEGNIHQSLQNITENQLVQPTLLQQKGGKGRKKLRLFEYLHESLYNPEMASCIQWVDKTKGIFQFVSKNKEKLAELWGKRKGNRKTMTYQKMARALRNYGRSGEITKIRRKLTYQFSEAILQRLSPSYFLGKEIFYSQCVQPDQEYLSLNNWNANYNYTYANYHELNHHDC
As to conditions: protein: recombinant; tags: N-terminal GST; dsDNA, one strand shown. In a few lines: as §1

The target in assay [5] is ELF4 (Homo sapiens, UniProt Q99607 1-663). The settings on record: protein: recombinant; tags: N-terminal GST; dsDNA, one strand shown. In a few lines:
as §1

The target of assay [6] is T3, ELK4 (Homo sapiens, UniProt P28324-2 1-405).
T3 sequence: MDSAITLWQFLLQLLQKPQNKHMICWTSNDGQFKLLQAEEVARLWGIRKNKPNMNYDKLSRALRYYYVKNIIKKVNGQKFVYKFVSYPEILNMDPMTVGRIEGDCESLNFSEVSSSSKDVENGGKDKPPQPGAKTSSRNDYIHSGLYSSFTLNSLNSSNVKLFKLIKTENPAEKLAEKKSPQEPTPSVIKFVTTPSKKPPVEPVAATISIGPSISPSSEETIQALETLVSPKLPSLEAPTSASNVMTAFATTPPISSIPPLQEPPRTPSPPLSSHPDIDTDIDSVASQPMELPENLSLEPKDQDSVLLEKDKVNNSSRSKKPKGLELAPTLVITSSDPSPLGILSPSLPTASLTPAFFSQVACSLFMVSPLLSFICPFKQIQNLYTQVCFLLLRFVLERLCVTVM
The settings on record: protein: recombinant; tags: N-terminal GST; dsDNA, one strand shown. In a few lines:
as §1

Assay [7] concerns the target T4, ETV2 (Homo sapiens, UniProt O00321 1-342).
T4 sequence: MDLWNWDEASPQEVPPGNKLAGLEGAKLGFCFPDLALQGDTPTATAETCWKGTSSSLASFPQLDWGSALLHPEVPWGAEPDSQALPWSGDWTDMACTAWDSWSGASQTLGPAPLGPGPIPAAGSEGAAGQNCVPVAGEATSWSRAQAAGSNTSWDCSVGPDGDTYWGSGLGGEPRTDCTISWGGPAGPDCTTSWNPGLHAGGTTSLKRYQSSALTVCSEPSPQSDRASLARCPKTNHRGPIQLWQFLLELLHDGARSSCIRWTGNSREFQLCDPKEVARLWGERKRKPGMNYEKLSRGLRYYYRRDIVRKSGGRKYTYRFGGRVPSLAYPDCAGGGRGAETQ
As to conditions: protein: recombinant; tags: N-terminal GST; dsDNA, one strand shown. In outline:
as §1

The target of assay [8] is T5, ELF3 (Homo sapiens, UniProt P78545 1-371).
T5 sequence: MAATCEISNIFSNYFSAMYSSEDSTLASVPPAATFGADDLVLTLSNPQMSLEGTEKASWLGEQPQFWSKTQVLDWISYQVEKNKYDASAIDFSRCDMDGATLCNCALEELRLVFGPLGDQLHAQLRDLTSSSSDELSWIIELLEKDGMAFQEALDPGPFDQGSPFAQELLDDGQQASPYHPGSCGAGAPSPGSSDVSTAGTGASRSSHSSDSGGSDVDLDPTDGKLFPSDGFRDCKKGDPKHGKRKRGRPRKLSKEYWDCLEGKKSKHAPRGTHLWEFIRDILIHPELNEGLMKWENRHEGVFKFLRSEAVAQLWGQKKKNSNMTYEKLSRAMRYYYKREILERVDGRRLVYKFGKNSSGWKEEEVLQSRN
As to conditions: protein: recombinant; tags: N-terminal GST; dsDNA, one strand shown. In outline:
as §1

Assay [9] concerns the target CRX (Homo sapiens, UniProt O43186 1-299). The settings on record: protein: recombinant; tags: N-terminal GST; dsDNA, one strand shown. In outline: as §1
Assay [10] concerns the target ETV1 (Homo sapiens, UniProt P50549 1-477). The settings on record: protein: recombinant; tags: N-terminal GST; dsDNA, one strand shown. In a few lines:
as §1

Assay [11] has as its target T6, ERF (Homo sapiens, UniProt P50548 1-548).
T6 sequence: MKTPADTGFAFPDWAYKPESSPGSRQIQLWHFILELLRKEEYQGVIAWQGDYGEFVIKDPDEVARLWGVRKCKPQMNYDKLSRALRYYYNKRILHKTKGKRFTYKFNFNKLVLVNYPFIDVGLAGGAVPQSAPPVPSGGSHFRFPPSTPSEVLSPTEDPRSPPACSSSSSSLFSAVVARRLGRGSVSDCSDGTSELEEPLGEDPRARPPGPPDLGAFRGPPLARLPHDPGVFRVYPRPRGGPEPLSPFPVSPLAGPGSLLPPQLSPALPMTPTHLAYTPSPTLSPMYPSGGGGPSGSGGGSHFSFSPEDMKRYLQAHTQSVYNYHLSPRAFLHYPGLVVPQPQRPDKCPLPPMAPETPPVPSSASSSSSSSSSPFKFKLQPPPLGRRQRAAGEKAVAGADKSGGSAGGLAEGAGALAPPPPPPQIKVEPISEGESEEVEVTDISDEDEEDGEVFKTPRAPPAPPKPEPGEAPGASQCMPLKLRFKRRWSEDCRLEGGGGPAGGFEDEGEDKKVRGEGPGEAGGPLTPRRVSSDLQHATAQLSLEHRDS
The settings on record: protein: recombinant; tags: N-terminal GST; dsDNA, one strand shown. In a few lines: as §1

The target in assay [12] is T7, ETV3L (Homo sapiens, UniProt Q6ZN32 1-361).
T7 sequence: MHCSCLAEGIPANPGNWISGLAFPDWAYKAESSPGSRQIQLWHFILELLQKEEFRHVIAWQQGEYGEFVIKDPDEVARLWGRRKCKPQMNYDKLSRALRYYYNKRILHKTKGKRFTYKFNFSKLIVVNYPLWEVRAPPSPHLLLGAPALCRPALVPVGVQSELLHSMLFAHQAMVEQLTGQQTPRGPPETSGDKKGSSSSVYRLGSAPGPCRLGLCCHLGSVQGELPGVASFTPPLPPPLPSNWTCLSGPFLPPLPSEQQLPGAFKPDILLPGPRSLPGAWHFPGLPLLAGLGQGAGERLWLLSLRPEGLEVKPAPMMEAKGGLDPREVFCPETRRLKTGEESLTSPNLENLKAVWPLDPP
The settings on record: protein: recombinant; tags: N-terminal GST; dsDNA, one strand shown. In outline: as §1

In assay [13] the target is T8, ETS2 (Homo sapiens, UniProt P15036 1-469).
T8 sequence: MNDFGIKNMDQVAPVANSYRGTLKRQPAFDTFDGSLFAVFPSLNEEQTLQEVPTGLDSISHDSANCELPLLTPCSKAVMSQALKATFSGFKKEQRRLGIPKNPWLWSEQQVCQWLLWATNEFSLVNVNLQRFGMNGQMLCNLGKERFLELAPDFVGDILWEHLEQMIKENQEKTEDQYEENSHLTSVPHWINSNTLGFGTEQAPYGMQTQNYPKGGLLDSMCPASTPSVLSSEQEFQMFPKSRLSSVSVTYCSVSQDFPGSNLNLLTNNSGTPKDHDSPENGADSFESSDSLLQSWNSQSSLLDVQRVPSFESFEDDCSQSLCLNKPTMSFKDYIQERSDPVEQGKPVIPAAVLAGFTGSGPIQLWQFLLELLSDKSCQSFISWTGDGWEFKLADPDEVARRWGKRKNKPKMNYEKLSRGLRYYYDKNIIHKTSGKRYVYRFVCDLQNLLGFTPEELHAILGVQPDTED
The settings on record: protein: recombinant; tags: N-terminal GST; dsDNA, one strand shown. In a few lines:
as §1

Assay [14] deals with T9, SPDEF (Homo sapiens, UniProt O95238 1-335).
T9 sequence: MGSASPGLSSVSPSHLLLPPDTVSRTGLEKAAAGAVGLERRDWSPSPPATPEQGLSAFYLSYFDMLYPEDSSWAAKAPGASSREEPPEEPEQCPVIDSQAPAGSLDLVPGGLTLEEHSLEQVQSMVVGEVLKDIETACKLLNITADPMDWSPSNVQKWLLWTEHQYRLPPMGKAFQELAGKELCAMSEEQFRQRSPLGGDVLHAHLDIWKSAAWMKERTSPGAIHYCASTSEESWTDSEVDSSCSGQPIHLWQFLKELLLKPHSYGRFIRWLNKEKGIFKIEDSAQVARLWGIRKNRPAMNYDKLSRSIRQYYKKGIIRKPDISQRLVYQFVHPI
As to conditions: protein: recombinant; tags: N-terminal GST; dsDNA, one strand shown. In a few lines:
as §1

Assay [15] has as its target T10, ETV7 (Homo sapiens, UniProt Q9Y603 1-341).
T10 sequence: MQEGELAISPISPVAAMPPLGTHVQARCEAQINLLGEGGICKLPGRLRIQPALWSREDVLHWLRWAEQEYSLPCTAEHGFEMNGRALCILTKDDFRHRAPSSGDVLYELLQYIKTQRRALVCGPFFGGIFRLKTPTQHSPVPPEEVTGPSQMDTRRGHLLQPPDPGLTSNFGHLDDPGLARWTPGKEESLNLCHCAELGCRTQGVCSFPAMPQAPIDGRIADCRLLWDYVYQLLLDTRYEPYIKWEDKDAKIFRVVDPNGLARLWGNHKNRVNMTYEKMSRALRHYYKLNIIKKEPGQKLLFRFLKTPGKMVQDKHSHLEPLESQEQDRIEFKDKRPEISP
The settings on record: protein: recombinant; tags: N-terminal GST; dsDNA, one strand shown. In outline: as §1

Assay [16] concerns the target T11, ELF5 (Homo sapiens, UniProt Q9UKW6-2 1-255).
T11 sequence: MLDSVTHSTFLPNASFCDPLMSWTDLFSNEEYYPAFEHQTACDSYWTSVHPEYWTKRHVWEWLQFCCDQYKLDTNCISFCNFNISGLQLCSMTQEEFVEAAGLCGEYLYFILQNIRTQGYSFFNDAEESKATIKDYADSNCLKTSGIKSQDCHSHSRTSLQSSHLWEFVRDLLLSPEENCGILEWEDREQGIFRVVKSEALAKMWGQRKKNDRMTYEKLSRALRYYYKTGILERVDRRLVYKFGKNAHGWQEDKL
The settings on record: protein: recombinant; tags: N-terminal GST; dsDNA, one strand shown. In outline:
as §1

In assay [17] the target is T12, ETV3 (Homo sapiens, UniProt P41162-2 1-143).
T12 sequence: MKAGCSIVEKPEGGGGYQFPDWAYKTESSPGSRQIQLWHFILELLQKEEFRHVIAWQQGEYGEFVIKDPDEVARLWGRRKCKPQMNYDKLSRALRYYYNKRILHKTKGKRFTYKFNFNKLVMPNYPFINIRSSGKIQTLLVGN
As to conditions: protein: recombinant; tags: N-terminal GST; dsDNA, one strand shown. In a few lines: as §1

Assay [18] addresses ETV6 (Homo sapiens, UniProt P41212 1-452). As to conditions: protein: recombinant; tags: N-terminal GST; dsDNA, one strand shown. In outline:
as §1

Chain of HSF1 (Q00613 whole entry): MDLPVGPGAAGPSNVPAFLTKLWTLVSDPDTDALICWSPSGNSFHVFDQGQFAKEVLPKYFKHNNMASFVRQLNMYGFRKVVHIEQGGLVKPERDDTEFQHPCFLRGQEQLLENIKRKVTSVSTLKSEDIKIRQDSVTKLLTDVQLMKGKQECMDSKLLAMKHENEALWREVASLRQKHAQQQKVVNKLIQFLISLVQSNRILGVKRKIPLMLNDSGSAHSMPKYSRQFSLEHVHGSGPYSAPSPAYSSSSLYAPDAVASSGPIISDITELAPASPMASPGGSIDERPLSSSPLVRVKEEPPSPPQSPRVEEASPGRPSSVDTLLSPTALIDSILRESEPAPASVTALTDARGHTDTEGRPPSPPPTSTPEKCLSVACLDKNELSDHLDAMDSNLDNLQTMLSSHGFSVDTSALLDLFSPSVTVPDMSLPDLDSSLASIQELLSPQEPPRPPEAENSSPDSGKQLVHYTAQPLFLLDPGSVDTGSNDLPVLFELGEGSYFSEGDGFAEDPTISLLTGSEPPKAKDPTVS
Chain of CRX (O43186 whole entry): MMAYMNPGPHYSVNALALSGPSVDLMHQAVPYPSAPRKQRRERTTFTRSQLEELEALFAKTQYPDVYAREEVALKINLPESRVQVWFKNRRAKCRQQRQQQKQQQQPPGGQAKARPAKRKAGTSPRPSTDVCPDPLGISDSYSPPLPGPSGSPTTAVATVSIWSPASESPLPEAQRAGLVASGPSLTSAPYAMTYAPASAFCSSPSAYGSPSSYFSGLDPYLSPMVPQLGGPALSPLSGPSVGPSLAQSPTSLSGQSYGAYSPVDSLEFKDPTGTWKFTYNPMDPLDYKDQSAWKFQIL
Chain of ETV5 (P41161 whole entry): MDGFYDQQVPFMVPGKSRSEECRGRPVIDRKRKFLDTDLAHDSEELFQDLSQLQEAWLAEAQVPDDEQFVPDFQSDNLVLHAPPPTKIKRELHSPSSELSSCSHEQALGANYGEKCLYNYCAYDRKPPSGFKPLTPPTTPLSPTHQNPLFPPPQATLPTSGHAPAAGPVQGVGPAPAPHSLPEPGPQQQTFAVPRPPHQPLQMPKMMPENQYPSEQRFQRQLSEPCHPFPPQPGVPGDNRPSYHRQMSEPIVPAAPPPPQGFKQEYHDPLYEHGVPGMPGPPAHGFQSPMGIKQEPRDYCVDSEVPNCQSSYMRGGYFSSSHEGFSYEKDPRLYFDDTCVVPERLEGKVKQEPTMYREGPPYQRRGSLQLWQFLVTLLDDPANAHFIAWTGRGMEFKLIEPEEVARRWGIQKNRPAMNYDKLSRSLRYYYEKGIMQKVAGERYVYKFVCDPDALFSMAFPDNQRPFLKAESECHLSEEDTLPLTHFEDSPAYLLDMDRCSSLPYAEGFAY
Chain of ELF4 (Q99607 whole entry): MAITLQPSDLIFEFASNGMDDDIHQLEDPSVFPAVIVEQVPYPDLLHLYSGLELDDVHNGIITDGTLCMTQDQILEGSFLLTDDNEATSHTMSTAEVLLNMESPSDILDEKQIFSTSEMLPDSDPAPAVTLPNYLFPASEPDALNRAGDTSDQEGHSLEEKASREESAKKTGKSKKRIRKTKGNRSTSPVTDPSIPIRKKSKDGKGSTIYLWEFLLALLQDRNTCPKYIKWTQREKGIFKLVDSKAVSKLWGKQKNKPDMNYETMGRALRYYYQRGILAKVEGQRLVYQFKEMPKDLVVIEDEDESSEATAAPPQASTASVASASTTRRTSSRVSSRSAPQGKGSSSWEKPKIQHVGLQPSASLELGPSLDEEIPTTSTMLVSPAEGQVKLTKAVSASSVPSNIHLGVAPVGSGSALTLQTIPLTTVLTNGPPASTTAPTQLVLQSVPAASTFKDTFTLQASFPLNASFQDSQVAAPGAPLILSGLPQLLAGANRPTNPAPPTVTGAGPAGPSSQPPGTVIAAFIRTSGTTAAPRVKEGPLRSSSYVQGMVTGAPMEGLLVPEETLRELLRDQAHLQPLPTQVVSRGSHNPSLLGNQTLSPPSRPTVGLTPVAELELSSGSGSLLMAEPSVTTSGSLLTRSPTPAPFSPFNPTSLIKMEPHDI
Chain of ETV6 (P41212 whole entry): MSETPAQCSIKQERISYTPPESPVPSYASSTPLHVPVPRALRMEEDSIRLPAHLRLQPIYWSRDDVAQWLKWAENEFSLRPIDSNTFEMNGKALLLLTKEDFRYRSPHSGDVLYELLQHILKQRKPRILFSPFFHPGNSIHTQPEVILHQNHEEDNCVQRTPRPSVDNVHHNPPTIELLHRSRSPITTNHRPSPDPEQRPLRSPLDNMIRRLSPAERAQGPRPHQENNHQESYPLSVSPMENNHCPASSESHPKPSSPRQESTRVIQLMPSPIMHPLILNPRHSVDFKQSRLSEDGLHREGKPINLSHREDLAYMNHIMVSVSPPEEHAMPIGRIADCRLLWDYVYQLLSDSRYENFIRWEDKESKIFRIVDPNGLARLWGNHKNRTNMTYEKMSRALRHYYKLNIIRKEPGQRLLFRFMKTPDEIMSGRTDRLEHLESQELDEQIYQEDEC
Chain of ETV1 (P50549 whole entry): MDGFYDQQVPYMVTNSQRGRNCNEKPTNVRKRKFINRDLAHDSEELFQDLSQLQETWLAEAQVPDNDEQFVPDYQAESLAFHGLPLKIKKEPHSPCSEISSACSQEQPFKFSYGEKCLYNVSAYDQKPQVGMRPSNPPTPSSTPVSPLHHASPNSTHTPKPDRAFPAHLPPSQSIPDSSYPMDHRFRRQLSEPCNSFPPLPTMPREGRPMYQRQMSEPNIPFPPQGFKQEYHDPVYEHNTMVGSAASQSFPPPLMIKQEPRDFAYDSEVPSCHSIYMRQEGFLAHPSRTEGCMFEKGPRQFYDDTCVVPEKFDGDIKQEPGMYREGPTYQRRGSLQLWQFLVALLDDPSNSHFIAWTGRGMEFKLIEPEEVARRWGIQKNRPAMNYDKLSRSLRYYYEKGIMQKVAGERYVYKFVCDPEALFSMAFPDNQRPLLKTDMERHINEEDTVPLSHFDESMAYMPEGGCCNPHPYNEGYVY

On to TTTGCT, for which the binding signal in assay [1] was 1.16 fold enrichment (6-mer frequency, TF over GST control); in [2] it was 1.2 fold enrichment (6-mer frequency, TF over GST control); in assay [3], 1.47 fold enrichment (6-mer frequency, TF over GST control); in assay [4], 1.22 fold enrichment (6-mer frequency, TF over GST control); in [5] it was 1.27 fold enrichment (6-mer frequency, TF over GST control); in [6], 1.36 fold enrichment (6-mer frequency, TF over GST control). Also, the binding signal in [7] is 1.39 fold enrichment (6-mer frequency, TF over GST control); in assay [8], 1.33 fold enrichment (6-mer frequency, TF over GST control); in assay [9], 1.45 fold enrichment (6-mer frequency, TF over GST control); in assay [10], 1.18 fold enrichment (6-mer frequency, TF over GST control); in assay [11], 1.39 fold enrichment (6-mer frequency, TF over GST control); in [12], 1.22 fold enrichment (6-mer frequency, TF over GST control). The binding signal in [13] was 1.32 fold enrichment (6-mer frequency, TF over GST control); in assay [14] it was 1.16 fold enrichment (6-mer frequency, TF over GST control); in [15], 1.38 fold enrichment (6-mer frequency, TF over GST control); in assay [16] it was 1.16 fold enrichment (6-mer frequency, TF over GST control); in assay [17] it was 1.24 fold enrichment (6-mer frequency, TF over GST control); in assay [18], 1.14 fold enrichment (6-mer frequency, TF over GST control).
